{"source": "paper PMC4336329", "about": "(PLoS ONE, 2015)", "note": "In all, about 310,000 compounds went through this assay and about 14,000 (4.5%) showed an effect of 50% or more. Effects have a minus sign here. For the sample, strong results were picked, then their nearest neighbours and some compounds at random.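 Further: peak tail current of the secondary pulse compared with the same well before compound.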"}
{"molecular_target": "human ether-à-go-go-related gene (hERG) potassium channel (human, UniProt Q12809)", "sequence (Q12809 whole entry, looked up)": "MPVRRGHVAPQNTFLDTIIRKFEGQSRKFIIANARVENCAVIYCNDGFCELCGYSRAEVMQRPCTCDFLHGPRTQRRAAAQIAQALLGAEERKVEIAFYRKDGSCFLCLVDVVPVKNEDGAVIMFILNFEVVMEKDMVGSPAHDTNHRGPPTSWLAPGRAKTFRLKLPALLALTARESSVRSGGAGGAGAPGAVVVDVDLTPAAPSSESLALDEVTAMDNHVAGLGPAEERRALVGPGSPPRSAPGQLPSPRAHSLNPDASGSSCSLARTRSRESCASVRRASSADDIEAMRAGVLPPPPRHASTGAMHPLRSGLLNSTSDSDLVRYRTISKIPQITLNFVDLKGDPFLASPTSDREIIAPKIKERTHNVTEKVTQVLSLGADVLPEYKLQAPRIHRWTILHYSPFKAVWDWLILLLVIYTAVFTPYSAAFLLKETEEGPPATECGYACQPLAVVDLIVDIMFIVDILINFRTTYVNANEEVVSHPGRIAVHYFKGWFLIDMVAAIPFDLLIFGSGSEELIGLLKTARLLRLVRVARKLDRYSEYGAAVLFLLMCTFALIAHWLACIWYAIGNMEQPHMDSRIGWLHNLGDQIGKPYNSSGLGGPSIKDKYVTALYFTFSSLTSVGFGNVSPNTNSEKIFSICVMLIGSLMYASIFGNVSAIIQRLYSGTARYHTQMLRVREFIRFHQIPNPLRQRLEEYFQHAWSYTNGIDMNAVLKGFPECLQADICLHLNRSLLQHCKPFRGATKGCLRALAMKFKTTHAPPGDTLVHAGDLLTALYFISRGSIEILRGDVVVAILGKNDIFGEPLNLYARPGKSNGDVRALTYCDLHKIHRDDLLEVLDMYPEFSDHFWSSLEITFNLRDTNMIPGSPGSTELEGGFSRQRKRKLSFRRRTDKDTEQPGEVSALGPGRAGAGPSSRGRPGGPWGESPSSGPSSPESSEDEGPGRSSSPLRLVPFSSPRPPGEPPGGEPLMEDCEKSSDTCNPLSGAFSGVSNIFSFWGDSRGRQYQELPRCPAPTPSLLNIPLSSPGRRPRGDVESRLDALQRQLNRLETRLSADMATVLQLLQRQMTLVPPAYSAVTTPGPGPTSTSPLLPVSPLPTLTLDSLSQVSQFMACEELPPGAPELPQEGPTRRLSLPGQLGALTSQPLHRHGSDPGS", "assay": "primary screen, population patch clamp on CHO cells stably expressing hERG; higher = less effect of the substance", "units": {"hERG current change (%, negative = inhibition) at 10uM": "%"}}
{"smiles": "O=C(NC1C2CC3CC(C2)CC1C3)c1ccc(N2CCNCC2)c([N+](=O)[O-])c1", "note": "(stereo not drawn)", "hERG current change (%, negative = inhibition) at 10uM": -18}
{"smiles": "CCN(CC(=O)NC1CCS(=O)(=O)C1)C(=O)COc1ccccc1-c1ccccc1", "note": "(stereo not drawn)", "hERG current change (%, negative = inhibition) at 10uM": 11.7}
{"smiles": "COc1ccc(F)cc1C(=O)C1CCCN(Cc2cccn2-c2cccnc2)C1", "note": "(stereo not drawn)", "hERG current change (%, negative = inhibition) at 10uM": -47}
{"smiles": "CC(C)N1CCN(C(=O)c2ccc([N+](=O)[O-])cc2)CC1", "hERG current change (%, negative = inhibition) at 10uM": -39.8}
{"smiles": "C=CCn1c(O)c(N=NC(=O)c2cccnc2)c2cc(Br)ccc21", "hERG current change (%, negative = inhibition) at 10uM": -16.1}
{"smiles": "CCOC(=O)c1c(C)[nH]c(C(=O)C(C)OC(=O)c2cnc(C)cn2)c1C", "note": "(stereo not drawn)", "hERG current change (%, negative = inhibition) at 10uM": -0.804}
{"smiles": "COc1ccc(C(=O)Cn2nnc(-c3ccccc3NC(=O)C3CCCCC3)n2)cc1", "hERG current change (%, negative = inhibition) at 10uM": 2.23}
{"smiles": "Cc1cccc(C(C)(C)C)c1OCCOCCN1CCCC1", "hERG current change (%, negative = inhibition) at 10uM": -20.6}
{"smiles": "CC(C(O)c1ccc(O)cc1)N1CCC(Cc2ccccc2)CC1.O=C(O)C(O)C(O)C(=O)O", "note": "(stereo not drawn)", "hERG current change (%, negative = inhibition) at 10uM": -71.4}
{"smiles": "Cc1ccc(-n2c(C)nc3ccccc3c2=O)cc1C", "hERG current change (%, negative = inhibition) at 10uM": -52.2}
{"smiles": "CC(C)CNC(=S)NC1CC2CCCC(C1)N2Cc1cccs1", "note": "(stereo not drawn)", "hERG current change (%, negative = inhibition) at 10uM": -34.8}
{"smiles": "O=C(c1ccc(COc2ccccc2Cl)o1)N1N=C(C(F)F)CC1(O)C(F)F", "note": "(stereo not drawn)", "hERG current change (%, negative = inhibition) at 10uM": 17.1}
{"smiles": "COc1ccc(C(c2nnnn2C2CCCCC2)N2CCN(c3ccccc3F)CC2)cc1", "note": "(stereo not drawn)", "hERG current change (%, negative = inhibition) at 10uM": 12.8}
{"smiles": "CCN1CCN(CCNC(=O)c2ccc3nc(-c4cccc(C)c4)c(-c4cccc(C)c4)nc3c2)CC1", "hERG current change (%, negative = inhibition) at 10uM": -73.9}
{"smiles": "COc1ccc2c(C)cc(N3CCCCCC3)nc2c1.O=C(O)C(=O)O", "hERG current change (%, negative = inhibition) at 10uM": -82}
{"smiles": "Cc1cc(C)n2cc(CSc3nnnn3-c3ccccc3)nc2n1", "hERG current change (%, negative = inhibition) at 10uM": -56.3}
{"smiles": "CN1CCC(C(=O)N2CCCC(C(=O)c3ccc4c5c(cccc35)CC4)C2)CC1", "note": "(stereo not drawn)", "hERG current change (%, negative = inhibition) at 10uM": -61.1}
{"smiles": "O=C(CCCc1c[nH]c2ccccc12)N[C@@H](Cc1c[nH]c2ccccc12)C(=O)O", "hERG current change (%, negative = inhibition) at 10uM": 18.9}
{"smiles": "COCC(=O)N1CCC(Oc2ccc(C(=O)NC3Cc4ccccc4C3)cc2)CC1", "hERG current change (%, negative = inhibition) at 10uM": -3.57}
{"smiles": "NC(=O)c1cccc([N+](=O)[O-])c1", "hERG current change (%, negative = inhibition) at 10uM": 5.64}
{"smiles": "CC(C)NC(=O)CN(Cc1ccc2c(c1)OCO2)C(=O)CCC(=O)Nc1ccccn1", "hERG current change (%, negative = inhibition) at 10uM": 1.7}
{"smiles": "CC(=NCCN1CCN(C(=S)Nc2ccccc2)CC1)C1=C(O)CC(C)(C)CC1=O", "hERG current change (%, negative = inhibition) at 10uM": -15.3}
{"smiles": "CCOC(=O)c1ccc(NC(=S)NCc2ccco2)cc1", "hERG current change (%, negative = inhibition) at 10uM": -11.1}
{"smiles": "O=C(CN(Cc1ccc(F)cc1)C(=O)CCC(=O)Nc1nccs1)NCc1ccc(F)cc1", "hERG current change (%, negative = inhibition) at 10uM": -50.5}
{"smiles": "COC(=O)c1cc(CSc2nnc(NC3CCCCC3)s2)oc1C", "hERG current change (%, negative = inhibition) at 10uM": -10.1}
{"smiles": "Cc1ccc(C)c(C(C)NC(=O)C2CCCO2)c1", "note": "(stereo not drawn)", "hERG current change (%, negative = inhibition) at 10uM": 17.6}
{"smiles": "O=C(NCc1cccc(C(F)(F)F)c1)c1cccc(Cl)c1Cl", "hERG current change (%, negative = inhibition) at 10uM": 10.5}
{"smiles": "O=C(Nc1ccc(N2CCCCCC2)cc1)c1ccc[nH]1", "hERG current change (%, negative = inhibition) at 10uM": -15.6}
{"smiles": "Cc1cccc(S(=O)(=O)Nc2ccc(-c3ccc4nncn4n3)cc2)c1", "hERG current change (%, negative = inhibition) at 10uM": -123}
{"smiles": "CN(C(=O)CN1CC=C(c2ccccc2)CC1)c1c(N)n(Cc2ccccc2)c(=O)[nH]c1=O", "hERG current change (%, negative = inhibition) at 10uM": 25.8}
{"smiles": "CCOc1cc(N(CC)CC)ccc1/C=C(/C#N)c1nc2ccccc2[nH]1", "hERG current change (%, negative = inhibition) at 10uM": 0.119}
{"smiles": "O=C(NCC1CC1)c1onc(CSc2ccc(F)c(F)c2)c1C(=O)NCC1CC1", "hERG current change (%, negative = inhibition) at 10uM": -56.1}
{"smiles": "CCOC(=O)n1c(=O)[nH]c2ccc(Br)cc21", "hERG current change (%, negative = inhibition) at 10uM": 2.18}
{"smiles": "O=C(O)C(=O)O.OC(CNCCc1ccc(Cl)cc1Cl)COc1ccccc1", "note": "(stereo not drawn)", "hERG current change (%, negative = inhibition) at 10uM": -25.7}
{"smiles": "COc1ccc(CCN(C)C(=O)c2cc(-c3ccccc3)nc3ccccc23)cc1OC", "hERG current change (%, negative = inhibition) at 10uM": -4.79}
{"smiles": "O=C(Nc1ccc(-n2cnnn2)cc1)C1CCCN1C(=O)NC1CCCCC1", "note": "(stereo not drawn)", "hERG current change (%, negative = inhibition) at 10uM": -63.3}
{"smiles": "O=C(O)CSc1nc(-c2ccccc2)nc2c1CCCC2", "hERG current change (%, negative = inhibition) at 10uM": 12.8}
{"smiles": "COc1ccc(Nc2cc(C)nc3c(C)cccc23)cc1OC", "hERG current change (%, negative = inhibition) at 10uM": -21.3}
{"smiles": "Cc1ccnc2nc(C(=O)OCC(=O)NC3CCCC(C)C3C)nn12", "note": "(stereo not drawn)", "hERG current change (%, negative = inhibition) at 10uM": -10.4}
{"smiles": "COc1ccccc1C(=O)C1CCCN(Cc2ccc3c(c2)OCCO3)C1", "note": "(stereo not drawn)", "hERG current change (%, negative = inhibition) at 10uM": -40.5}
{"smiles": "CCOc1ccc(NC(=O)c2ccc(-c3csc(C)n3)cc2)cc1", "hERG current change (%, negative = inhibition) at 10uM": 16.5}
{"smiles": "CC(=O)Nc1ccc(S(=O)(=O)N(Cc2cccnc2)Cc2cc3ccccc3[nH]c2=O)cc1", "hERG current change (%, negative = inhibition) at 10uM": 11.4}
{"smiles": "O=C(CCCCCN1C(=O)c2cccc3cccc(c23)C1=O)NCc1ccco1", "hERG current change (%, negative = inhibition) at 10uM": 13.2}
{"smiles": "CCCCCCCCn1sccc1=O", "hERG current change (%, negative = inhibition) at 10uM": -33.8}
{"smiles": "COc1ccc(C(=O)Nc2ccc(N3CCCCC3)cc2)cc1Br", "hERG current change (%, negative = inhibition) at 10uM": -8.48}
{"smiles": "Cc1ccc(-c2c(C(=O)NCc3ccc(F)cc3)oc(=O)c3ccccc23)cc1", "hERG current change (%, negative = inhibition) at 10uM": -13}
{"smiles": "CC1CCN(C(=O)c2ccccc2NS(=O)(=O)c2ccccc2)CC1", "hERG current change (%, negative = inhibition) at 10uM": 8.52}
{"smiles": "Cc1cccc(Nc2ccc(S(=O)(=O)N3CCOCC3)cc2[N+](=O)[O-])c1", "hERG current change (%, negative = inhibition) at 10uM": -30.2}
{"smiles": "CCCCN(CC)C(=S)Nc1ccc2nc(N3CCN(C)CC3)cc(C)c2c1", "hERG current change (%, negative = inhibition) at 10uM": -56.3}
{"smiles": "CCN(CC)CCCN(Cc1cc2cc3c(cc2[nH]c1=O)OCO3)C(=S)Nc1ccc(OC)cc1", "hERG current change (%, negative = inhibition) at 10uM": -46.8}
{"smiles": "Cc1ccc(Nc2ccc(C(=O)O)cc2[N+](=O)[O-])cc1", "hERG current change (%, negative = inhibition) at 10uM": 15.1}
{"smiles": "COc1cccc(NC(=O)CCc2nc(-c3ccccc3F)no2)c1", "hERG current change (%, negative = inhibition) at 10uM": -0.885}
{"smiles": "COc1ccc(-c2sc(Nc3ccccc3)n[n+]2-c2ccc(F)cc2)c(C)c1C.[Cl-]", "hERG current change (%, negative = inhibition) at 10uM": -74.5}
{"smiles": "O=c1c(C=NCC2CCCO2)c(-c2ccccc2)[nH]n1-c1ccc([N+](=O)[O-])cc1", "note": "(stereo not drawn)", "hERG current change (%, negative = inhibition) at 10uM": 7.58}
{"smiles": "CCOC(=O)C(C(=O)NCC1CCCO1)C1CCCCC1", "note": "(stereo not drawn)", "hERG current change (%, negative = inhibition) at 10uM": 12}
{"smiles": "Cc1nc(-c2ccc(F)cc2)c(CC(=O)Nc2cccc(S(=O)(=O)N3CCOCC3)c2)s1", "hERG current change (%, negative = inhibition) at 10uM": -15.8}
{"smiles": "O=C(CN1C(=O)S/C(=C\\C=C\\c2ccccc2)C1=O)N1CCCCC1", "hERG current change (%, negative = inhibition) at 10uM": 10.8}
